Read-out in experiment [1]: Transforming growth factor beta 1 (TGFb1), TGFB1 (gene 7040)
The experiment can be described thus: BSK_KF3CT_TGFb1: BioMAP Diversity Plus: KF3CT Assay for Transforming growth factor beta 1 (TGFb1) Biomarker Activity (AID 2283072). To be noted: primary human keratinocytes with fibroblasts; actives raise or lower the signal. The method, boiled down:
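ELISA quantifies TGF-b1 at 24 h post-dose in a primary human skin co-culture of keratinocytes and fibroblasts, with gain or loss judged against DMSO. Parallel SRB total-protein staining flags overt cytotoxicity.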

Read-out in experiment [2]: C-C motif chemokine 2 (Homo sapiens) (UniProt P13500)
Nature of the experiment: BSK_KF3CT_MCP1: BioMAP Diversity Plus: KF3CT Assay for Monocyte Chemoattractant Protein 1 (MCP1/CCL2) Biomarker Activity (AID 2283073). The conditions noted are these: primary human keratinocytes with fibroblasts; actives raise or lower the signal. The method, boiled down: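 Human keratinocyte plus foreskin fibroblast primary co-culture exposed to chemical for 24 h. MCP-1 levels measured by ELISA. Bidirectional curve fitting relative to DMSO negative control as baseline.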

Read-out in experiment [3]: Matrix Metallopeptidase 9 (MMP9), MMP9 (gene 4318)
The experiment can be described thus: BSK_KF3CT_MMP9: BioMAP Diversity Plus: KF3CT Assay for Matrix Metallopeptidase 9 (MMP9) Biomarker Activity (AID 2283074). The conditions noted are these: primary human keratinocytes with fibroblasts; actives raise or lower the signal. The method, boiled down: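 ELISA read-out of MMP-9 at 24 h post-dosing in a co-culture of human skin keratinocytes and foreskin fibroblasts. Gain or loss of signal was fitted in both directions against DMSO.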

Read-out in experiment [4]: urokinase plasminogen activator (uPA), PLAU (gene 5328)
Nature of the experiment: BSK_KF3CT_uPA: BioMAP Diversity Plus: KF3CT Assay for urokinase plasminogen activator (uPA) Biomarker Activity (AID 2283075). To be noted: primary human keratinocytes with fibroblasts; actives raise or lower the signal. In short, it runs like this:
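Skin co-culture (keratinocytes + foreskin fibroblasts), human primary; 24 h post-dose; uPA by ELISA; gain/loss fit vs DMSO baseline.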

Read-out in experiment [5]: CD40, CD40 (gene 958)
The experiment can be described thus: BSK_LPS_CD40: BioMAP Diversity Plus: LPS Assay for CD40 Biomarker Activity (AID 2283076). To be noted: primary human HUVEC with PBMC; actives raise or lower the signal. In short, it runs like this: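 Primary human umbilical vein endothelial cells co-cultured with peripheral blood mononuclear cells, LPS-stimulated, were dosed with chemical and read 24 h later. CD40 levels were measured by ELISA and fitted bidirectionally against DMSO as negative control and baseline.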

Read-out in experiment [6]: E-selectin (Homo sapiens) (UniProt P16581)
The experiment can be described thus: BSK_LPS_Eselectin: BioMAP Diversity Plus: LPS Assay for Eselectin Biomarker Activity (AID 2283077). The conditions noted are these: primary human HUVEC with PBMC; actives raise or lower the signal. The method, boiled down:
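Human umbilical vein endothelial cells co-cultured with peripheral blood mononuclear cells under LPS stimulation; E-selectin measured by ELISA 24 h after chemical dosing. Activity fitted bidirectionally against DMSO as negative control and baseline.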

Read-out in experiment [7]: Interleukin-8 (IL8), CXCL8 (gene 3576)
Nature of the experiment: BSK_LPS_IL8: BioMAP Diversity Plus: LPS Assay for Interleukin-8 (IL8) Biomarker Activity (AID 2283078). The conditions noted are these: primary human HUVEC with PBMC; actives raise or lower the signal. In short, it runs like this: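 Human umbilical vein endothelial cells co-cultured with PBMC were stimulated with LPS; IL-8 levels were measured by ELISA 24 h after chemical dosing. Activity was fitted bidirectionally against DMSO as negative control and baseline.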

A short description of experiment [8]: BSK_LPS_SRB: Viability Assessment in the BioMAP Diversity Plus: LPS Assay (AID 2283079).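 Also: total protein by sulforhodamine B absorbance as a cytotoxicity measure; measured one day after compound addition.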 To be noted: primary human HUVEC with PBMC. The method, boiled down:
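Human umbilical vein endothelial cells co-cultured with PBMC (LPS system) were dosed for 24 h. Total protein was stained with 0.1% sulforhodamine B after 10% TCA fixation, read at 560 nm, and fitted bidirectionally against DMSO baseline.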

Read-out in experiment [9]: Interleukin-1 alpha (IL1a), IL1A (gene 3552)
The experiment can be described thus: BSK_LPS_IL1a: BioMAP Diversity Plus: LPS Assay for Interleukin-1 alpha (IL1a) Biomarker Activity (AID 2283080). The conditions noted are these: primary human HUVEC with PBMC; actives raise or lower the signal. In short, it runs like this:
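Human umbilical vein endothelial cells co-cultured with peripheral blood mononuclear cells were LPS-stimulated and exposed to test chemicals for 24 h. IL-1 alpha was quantified by ELISA, with bidirectional curve fitting against DMSO as the negative control and baseline.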

Read-out in experiment [10]: Monocyte Chemoattractant Protein-1 (MCP1), CCL2 (gene 6347)
The experiment can be described thus: BSK_LPS_MCP1: BioMAP Diversity Plus: LPS Assay for Monocyte Chemoattractant Protein-1 (MCP1) Biomarker Activity (AID 2283081). To be noted: primary human HUVEC with PBMC; actives raise or lower the signal. The method, boiled down:
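HUVEC plus PBMC co-culture (human primary cells, LPS system) exposed to test chemical for 24 h; MCP-1 measured by ELISA. Bidirectional curve fitting against DMSO baseline; parallel SRB total-protein staining flags overt cytotoxicity.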

Experiment [11] can be described thus: BSK_LPS_PGE2: BioMAP Diversity Plus: LPS Assay for Prostaglandin E2 (PGE2) Biomarker Activity (AID 2283082). To be noted: primary human HUVEC with PBMC; actives raise or lower the signal. In short, it runs like this:
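PGE2 release measured by ELISA in an LPS-activated co-culture of human umbilical vein endothelial cells and peripheral blood mononuclear cells, read at 24 h post-dosing. DMSO served as baseline for bidirectional curve fitting.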

Read-out in experiment [12]: Macrophage colony-stimulating factor (MCSF), CSF1 (gene 1435)
The experiment can be described thus: BSK_LPS_MCSF: BioMAP Diversity Plus: LPS Assay for Macrophage colony-stimulating factor (MCSF) Biomarker Activity (AID 2283083). To be noted: primary human HUVEC with PBMC; actives raise or lower the signal. The method, boiled down:
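Human umbilical vein endothelial cells co-cultured with peripheral blood mononuclear cells were exposed to compound for 24 h. M-CSF levels were measured by ELISA, and bidirectional curve fitting used DMSO as the negative control and baseline.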

Read-out in experiment [13]: Tissue Factor, F3 (gene 2152)
Nature of the experiment: BSK_LPS_TissueFactor: BioMAP Diversity Plus: LPS Assay for Tissue Factor Biomarker Activity (AID 2283084). The conditions noted are these: primary human HUVEC with PBMC; actives raise or lower the signal. In short, it runs like this:
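Human umbilical vein endothelial cells co-cultured with peripheral blood mononuclear cells were dosed and stimulated with LPS. Cell-surface CD142 was quantified by ELISA at 24 h. Activity was fitted bidirectionally against DMSO baseline.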

Read-out in experiment [14]: Tumor necrosis factor (Homo sapiens) (UniProt P01375)
The experiment can be described thus: BSK_LPS_TNFa: BioMAP Diversity Plus: LPS Assay for Tumour Necrosis Factor alpha (TNFa) Biomarker Activity (AID 2283085).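 As to AC50: TNFa protein level quantified by ELISA in the co-culture.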 The conditions noted are these: primary human HUVEC with PBMC; actives raise or lower the signal. In short, it runs like this: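 TNFa was quantified by ELISA in LPS-activated co-cultures of human endothelial cells and PBMC, 24 h post-dosing. Both increases and decreases versus DMSO were fitted.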

Read-out in experiment [15]: Vascular cell adhesion molecule 1 (VCAM1), VCAM1 (gene 7412)
The experiment can be described thus: BSK_LPS_VCAM1: BioMAP Diversity Plus: LPS Assay for Vascular cell adhesion molecule 1 (VCAM1) Biomarker Activity (AID 2283086). The conditions noted are these: primary human HUVEC with PBMC; actives raise or lower the signal. In short, it runs like this:
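VCAM-1 quantified by ELISA in an LPS-activated co-culture of human endothelial cells and peripheral blood mononuclear cells, read 24 h post-treatment. Fitted in both directions versus DMSO; parallel SRB staining flags overt cytotoxicity.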

Read-out in experiment [16]: CD40, CD40 (gene 958)
The experiment can be described thus: BSK_SAg_CD40: BioMAP Diversity Plus: SAg Assay for CD40 Biomarker Activity (AID 2283088). To be noted: primary human HUVEC with PBMC; actives raise or lower the signal. In short, it runs like this: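 Human umbilical vein endothelial cells co-cultured with PBMC; CD40 levels measured by ELISA with fluorescence read-out 24 h after chemical dosing. Gain or loss of signal fitted bidirectionally against DMSO baseline.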

Read-out in another experiment: CD69, CD69 (gene 969)
Nature of the experiment: BSK_SAg_CD69: BioMAP Diversity Plus: SAg Assay for CD69 Biomarker Activity (AID 2283089).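 As to AC50: cell surface CD69 protein quantified by ELISA with fluorescence detection.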 To be noted: primary human HUVEC with PBMC; actives raise or lower the signal. In short, it runs like this:
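Primary human vascular co-culture (umbilical vein endothelium with peripheral blood mononuclear cells) exposed to test chemical for 24 h. CD69 levels quantified by fluorescence ELISA; DMSO served as negative control for bidirectional fitting.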

Read-out in experiment [17]: Monocyte Chemoattractant Protein-1 (MCP1), CCL2 (gene 6347)
Nature of the experiment: BSK_SAg_MCP1: BioMAP Diversity Plus: SAg Assay for Monocyte Chemoattractant Protein-1 (MCP1) Biomarker Activity (AID 2283090). The conditions noted are these: primary human HUVEC with PBMC; actives raise or lower the signal. The method, boiled down: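 Values derive from bidirectional fitting of ELISA-measured MCP1 against DMSO controls. Readings were taken 24 h after dosing human vascular endothelial cells co-cultured with peripheral blood mononuclear cells under superantigen stimulation.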

Read-out in experiment [18]: E-selectin (Homo sapiens) (UniProt P16581)
The experiment can be described thus: BSK_SAg_Eselectin: BioMAP Diversity Plus: SAg Assay for Eselectin Biomarker Activity (AID 2283091). To be noted: primary human HUVEC with PBMC; actives raise or lower the signal. In short, it runs like this: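 HUVEC co-cultured with PBMC, compound dosed then read at 24 h; E-selectin measured by ELISA. Activity fitted bidirectionally against DMSO as negative control and baseline.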

Read-out in a further experiment: CD38, CD38 (gene 952)
Nature of the experiment: BSK_SAg_CD38: BioMAP Diversity Plus: SAg Assay for CD38 Biomarker Activity (AID 2283087). The conditions noted are these: primary human HUVEC with PBMC; actives raise or lower the signal. The method, boiled down:
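CD38 quantified by ELISA (fluorescence) in a superantigen-activated endothelial cell–PBMC co-culture at 24 h post-dose. Activity fitted in both directions relative to DMSO; parallel SRB and Alamar Blue cytotoxicity read-outs.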

Active and inactive are the calls of the source. The calls were made as follows: active = hit-call score of the fitted dose curve at least 0.9, where 1 is the maximum; inactive = score below 0.9.

Sequence of E-selectin (Homo sapiens) (P16581 whole entry, looked up): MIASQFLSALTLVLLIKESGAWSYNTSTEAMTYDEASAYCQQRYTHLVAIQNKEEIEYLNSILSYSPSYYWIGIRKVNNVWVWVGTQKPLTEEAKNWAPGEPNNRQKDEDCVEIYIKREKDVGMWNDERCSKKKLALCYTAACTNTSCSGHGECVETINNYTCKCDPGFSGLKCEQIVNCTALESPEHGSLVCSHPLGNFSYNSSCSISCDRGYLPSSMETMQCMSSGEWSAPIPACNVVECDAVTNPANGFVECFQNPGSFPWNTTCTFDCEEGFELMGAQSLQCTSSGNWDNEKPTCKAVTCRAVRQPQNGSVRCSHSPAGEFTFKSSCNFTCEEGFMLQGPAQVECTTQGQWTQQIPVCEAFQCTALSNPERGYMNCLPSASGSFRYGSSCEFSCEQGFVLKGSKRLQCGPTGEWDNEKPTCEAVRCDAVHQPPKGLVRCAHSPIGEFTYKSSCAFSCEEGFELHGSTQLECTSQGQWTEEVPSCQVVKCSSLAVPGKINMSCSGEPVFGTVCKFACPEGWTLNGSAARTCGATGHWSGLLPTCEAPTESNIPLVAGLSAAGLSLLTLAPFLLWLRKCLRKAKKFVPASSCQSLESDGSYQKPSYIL
Sequence of Tumor necrosis factor (Homo sapiens) (P01375 whole entry, looked up): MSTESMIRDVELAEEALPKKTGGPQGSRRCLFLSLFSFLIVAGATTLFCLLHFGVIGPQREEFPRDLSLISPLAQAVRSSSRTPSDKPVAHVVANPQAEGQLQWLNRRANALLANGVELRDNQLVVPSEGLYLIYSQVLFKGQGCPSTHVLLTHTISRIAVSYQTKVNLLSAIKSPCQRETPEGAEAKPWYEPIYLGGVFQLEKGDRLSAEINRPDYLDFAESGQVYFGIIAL

As to `CC1(C)CCC(=Cc2ccc(Cl)cc2)C1(O)Cn1cncn1` (stereo not given), the outcome in experiment [1] is “inactive”; in experiment [2] it was “inactive”; in experiment [3], “inactive”; in experiment [4], “inactive”; with CD40, CD40 (gene 958) [5], “inactive”; in experiment [6], “inactive”. The result in experiment [7], in [8], in experiment [9], in experiment [10], in experiment [11] and in experiment [12] was inactive. Besides, the outcome in [13] is “inactive”; in experiment [14] it was “inactive”; in experiment [15], “inactive”; with CD40, CD40 (gene 958) [16], “inactive”; in the experiment with CD69, CD69 (gene 969), “inactive”; in experiment [17] it was “inactive”. Further, the result in [18] was inactive.

As to `COC(=O)NC(=S)Nc1ccccc1NC(=S)NC(=O)OC`, the outcome in experiment [1] is “inactive”; in experiment [2], “inactive”; in [3] it was “inactive”; in experiment [4] it was “inactive”; with CD40, CD40 (gene 958) [5], “inactive”; in experiment [6], “inactive”. Moreover, the outcome in [7], in experiment [8], in experiment [9], in [10], in [11] and in experiment [13] was inactive. The outcome was “inactive” in experiment [14]; “inactive” in experiment [15]; “inactive” in the experiment with CD40, CD40 (gene 958) [16]; “inactive” in [17]. Moreover, the AC50 in [12] was 22.8 µM (active); in experiment [18], 15.1 µM (active).

Turning to `CN=C=S`, the outcome in [1] was “inactive”; in experiment [2], “inactive”; in experiment [3], “inactive”; in experiment [4], “inactive”; with CD40, CD40 (gene 958) [5], “inactive”; in experiment [6] it was “inactive”. In addition, the outcome in experiment [7], in [8], in experiment [9], in [10], in [11] and in experiment [12] was inactive. Further, the result in experiment [13], in experiment [14] and in experiment [15] was inactive. For the same compound, the AC50 with CD38, CD38 (gene 952) was 10 µM (active); with CD40, CD40 (gene 958) [16] it was 13.5 µM (active); in [17], 20 µM (active); in [18], 12 µM (active).

In the case of `CCN(CC)c1nc(C)cc(OP(=S)(OC)OC)n1`, the result in experiment [1], in [2], in experiment [3], in experiment [4], in [6] and in experiment [7] was inactive. The result in [8], in experiment [9], in experiment [10], in experiment [11], in experiment [13] and in [17] was inactive. For the same compound, the AC50 with CD40, CD40 (gene 958) [5] was 19.5 µM (active); in experiment [12], 20 µM (active); in [14], 6.51 µM (active); in experiment [15], 20 µM (active); with CD40, CD40 (gene 958) [16] it was 20 µM (active); in the experiment with CD69, CD69 (gene 969), 3.97 µM (active). The AC50 in [18] was 10.5 µM (active).

The values are drawn from PubChem BioAssay (EPA / NIEHS).
